# Laboratory results from PubChem BioAssay AID588458 (Sanford-Burnham Center for Chemical Genomics, 2011).
# Screen size: about 360,000 compounds; about 3,000 (0.83%) were called active. The sample as a whole holds a higher share of actives than the screen did. Values without a mark were called inactive. No stated cut-off is given here; in the data, active means inhibition above about 50%; inactive means the rest.
# Target: DNA (cytosine-5)-methyltransferase 1 (Homo sapiens) (UniProt P26358)
# Assay: inhibition of DNA methyltransferase DNMT1 – biochemical, molecular beacon, fluorescence, HinP1I cleavage, uHTS, primary screen (AID 588458)
# Settings: at 10 µM, active compounds read high
# Chain of DNA (cytosine-5)-methyltransferase 1 (Homo sapiens) (P26358 504-1616 limits assumed): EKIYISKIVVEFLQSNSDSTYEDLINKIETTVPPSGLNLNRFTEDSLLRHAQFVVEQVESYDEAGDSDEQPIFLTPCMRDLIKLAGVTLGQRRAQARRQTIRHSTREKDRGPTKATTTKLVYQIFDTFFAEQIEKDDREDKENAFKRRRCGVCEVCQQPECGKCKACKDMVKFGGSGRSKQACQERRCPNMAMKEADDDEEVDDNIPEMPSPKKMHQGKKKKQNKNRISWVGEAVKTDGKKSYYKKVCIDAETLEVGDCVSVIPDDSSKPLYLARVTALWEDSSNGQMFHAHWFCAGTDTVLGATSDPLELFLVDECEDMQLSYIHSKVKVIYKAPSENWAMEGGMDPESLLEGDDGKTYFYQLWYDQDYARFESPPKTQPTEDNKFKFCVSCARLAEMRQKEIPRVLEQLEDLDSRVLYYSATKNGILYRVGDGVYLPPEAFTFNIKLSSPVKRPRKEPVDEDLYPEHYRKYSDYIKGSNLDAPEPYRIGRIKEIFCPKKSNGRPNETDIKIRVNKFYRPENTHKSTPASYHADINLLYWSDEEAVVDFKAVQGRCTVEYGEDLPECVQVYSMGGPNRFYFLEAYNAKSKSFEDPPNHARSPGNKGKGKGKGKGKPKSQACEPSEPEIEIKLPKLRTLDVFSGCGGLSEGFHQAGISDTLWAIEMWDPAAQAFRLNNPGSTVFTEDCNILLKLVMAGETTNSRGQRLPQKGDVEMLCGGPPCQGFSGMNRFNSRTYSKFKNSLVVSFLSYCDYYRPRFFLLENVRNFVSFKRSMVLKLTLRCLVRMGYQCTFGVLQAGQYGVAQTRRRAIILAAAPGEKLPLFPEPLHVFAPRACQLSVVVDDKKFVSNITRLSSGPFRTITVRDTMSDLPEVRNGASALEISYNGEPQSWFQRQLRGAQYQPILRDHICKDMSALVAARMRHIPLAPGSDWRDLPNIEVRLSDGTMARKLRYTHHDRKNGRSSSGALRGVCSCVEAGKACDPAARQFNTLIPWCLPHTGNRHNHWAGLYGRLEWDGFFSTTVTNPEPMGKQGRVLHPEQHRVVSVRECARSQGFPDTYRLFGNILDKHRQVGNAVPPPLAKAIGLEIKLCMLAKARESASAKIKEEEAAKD
row,SMILES,inhibition (reported as % activation of signal)
1,O=C(NNC1=NCCC1)c1cccc(S(=O)(=O)N2CCCCC2)c1,2.1%
2,Nc1nnn(CC(=O)N/N=C/c2ccccc2)n1,0.13%
3,CCc1ccc(OC2(C)CCN(CCOc3ccc(C)cc3)C2)cc1 (stereo unspecified),1.94%
4,CC(C)(C)NC(=O)COC(=O)c1cc(Cl)ccc1[N+](=O)[O-],6.7%
5,CC1(C(=O)NS(=O)(=O)c2ccccc2)CCN1C(=O)c1ccccc1 (stereo unspecified),-2.49%
6,O=C(COC(=O)CNS(=O)(=O)c1ccc(F)c(F)c1F)NC1CCCC1,1.29%
7,CC(C)(C)N(Cc1ccccc1)C(=O)c1ccncc1,82.6% (active)
8,O=C(CN1C(=O)/C(=C\c2ccccc2F)SC1=S)Nc1nc2ccccc2s1,-44.4%
9,CCN(CC)C(=O)CSc1nnc(-c2ccc(S(=O)(=O)NCc3ccccc3Cl)cc2)o1,4.4%
10,CC(NC(=O)COc1ccc(-c2ccccc2)cc1)C1CCCO1 (stereo unspecified),-1.92%
11,O=C(c1ccc(S(=O)(=O)NCc2ccco2)cc1)N1CCN(c2ccccc2)CC1,3.68%
12,O=C(CCSCCc1ccccn1)Nc1nccs1,-3.62%
13,Nc1nc2c(ncn2[C@@H]2O[C@H](CNS(=O)(=O)N3CCc4ccccc4C3)[C@@H](O)[C@H]2O)c(=O)[nH]1,0.15%
14,Cc1ccc(C)c(-c2nnc(NC(=O)CS(=O)(=O)c3ccccc3)o2)c1,2.2%
15,C#Cc1ccc(NC(=O)C2(C)CCN2C(=O)Cc2ccc(-c3ccccc3)cc2)cc1 (stereo unspecified),-17.3%
16,Cc1cc(N2CCCC2)ccc1NC(=O)COc1ccc(Cl)cc1,59.6% (active)
17,CN(C)/C=C(/C(=O)c1ccc(Cl)cc1)S(=O)(=O)c1ccccc1,70% (active)
18,COc1ccc(Cn2cccc(NC(=O)Nc3ccc(C#N)cc3)c2=O)cc1,3.12%
19,CCCCc1ccc(S(=O)(=O)NC(=O)C2(C)CCN2C(=O)c2ccccc2)cc1 (stereo unspecified),-0.05%
20,CC(=O)c1ccc(Nc2nc(C(N)c3ccccc3)cs2)cc1 (stereo unspecified),80.3% (active)
21,CCCc1cc(=O)[nH]c(SCC(=O)Nc2sc3c(c2C#N)CCCC3)n1,-0.63%
22,CCN(CC)S(=O)(=O)c1ccc(N2CC(C(=O)NCc3cccnc3)CC2=O)cc1 (stereo unspecified),2.78%
23,CCN(CC(=O)Nc1ccc(OC)cc1)C(=O)c1ccc(=O)n(Cc2ccccc2)n1,4.56%

row,SMILES,inhibition (reported as % activation of signal)
1,CCC(=O)N1CCCC1(C)C(=O)Nc1ccc2c(c1)CCN2C(C)=O (stereo unspecified),-1.12%
2,COc1ccccc1N(CC(=O)Nc1ccc(C(F)(F)F)cc1)S(C)(=O)=O,7.89%
3,CSC1=NC2(C)CCCCC2C12C=CC(=O)C=C2 (stereo unspecified),-0.69%
4,COC(=O)CN1C(=O)N/C(=C/c2ccc(OC)c(C)c2OC)C1=O,0.3%
5,CC(=O)Nc1ccc(NC(=O)CCCNC(=O)c2ccc(Cl)cc2)cc1,-1.09%
6,COc1ccc(NC(=O)CC2C(=O)NC3CCCCC3N2C(=O)c2ccc(F)cc2)cc1 (stereo unspecified),4.5%
7,Nc1cc2c(cc1Br)-c1ccc(F)cc1C2=O,71.6% (active)
8,CC1C(c2ccccc2)=[N+]([O-])C2(CCCC2)N1O (stereo unspecified),1.84%
9,CCOC(=O)/C(C#N)=C/c1ccc(OCC(=O)Nc2ccccc2)c(OC)c1,59.5% (active)
10,COc1cc(OC)cc(-c2sc3ccc(OC)cc3c2-c2ccc3cc[nH]c3c2)c1,-17.8%
11,CC(NC(=S)NC1CCCCC1)C(c1ccccc1)N1CCOCC1 (stereo unspecified),1.12%
12,CCOC(=O)c1c(NC(=S)NC(=O)/C=C/c2cccs2)sc(C)c1C,58.9% (active)
13,CCOc1ccccc1NC(=S)C(=C([O-])c1ccc2c(c1)OCCO2)[n+]1ccc(CC)cc1,-14.6%
14,CC(C)(C)n1nnc(CCc2nnn(C(C)(C)C)n2)n1,0.1%
15,O=C(c1ccco1)N1CCN(C(=O)C2CCCN(S(=O)(=O)c3cccc4nsnc34)C2)CC1 (stereo unspecified),0.5%
16,O=C(COC(=O)CCC(=O)c1cccs1)NCc1ccco1,72.8% (active)
17,CCOc1ccc(NC(=O)c2ccc(NC(=O)COC(=O)c3ccc(NC(=O)CC#N)cc3)cc2)cc1,61.4% (active)
18,CO/N=C/c1ccc(N2CCN(C(=O)c3cccc(Cl)c3)CC2)c([N+](=O)[O-])c1,-5.17%
19,CCOC(=O)c1c(C)[nH]c(C)c1C(=O)CSc1nc(N)cc(N)n1,-17.2%
20,Cc1n[nH]c(=O)nc1N/N=C/c1cccs1,3.53%
21,CCOc1cc(C(=O)Nc2c(C)ccc3nsnc23)cc(OCC)c1OCC,1.78%
22,Cc1ccc(C(=O)O)cc1-c1ccc(/C=C2\SC(=O)N(CC(=O)Nc3ccc4c(c3)OCO4)C2=O)o1,12.5%
23,Cc1ccccc1-n1cc(CNC(=O)CC2C(=O)NCCN2C/C=C/c2ccccc2)cn1 (stereo unspecified),68.2% (active)

row,SMILES,inhibition (reported as % activation of signal)
1,O=C(NNC(=O)c1cc(-c2ccccc2Cl)nc2ccccc12)c1csc(N2CCOCC2)n1,1.75%
2,O=C(Nc1ccccc1)c1cc2ccccc2[nH]1,-1.95%
3,Cc1ccc(-n2c(SCC(=O)N3CCC(C(=O)O)CC3)nc3ccccc3c2=O)cc1C,-1.54%
4,CNc1cc(-c2c(OC)cccc2OC)ncn1,5.78%
5,O=c1[nH]c(/C=C/c2cccc(Br)c2)nc2ccccc12,53% (active)
6,O=C(COC(=O)/C=C/c1cccc(Cl)c1)NCCc1ccccc1,-1.37%
7,COc1ccccc1C(=O)Nc1ccc(OCC(=O)N2CCCCC2)cc1,5.57%
8,CN(C(=O)COC(=O)c1cc(-c2ccco2)nc2ccccc12)C1CCS(=O)(=O)C1 (stereo unspecified),92.3% (active)
9,CCCCNC(=O)CCn1c(=O)c2ccccc2n(Cc2cc(C)ccc2C)c1=O,55.4% (active)
10,O=C(/C=C/c1cnc2ccccc2n1)NC1CCCCCC1,-5.96%
11,CCCn1nnnc1NCc1ccc(CC)cc1,0.45%
12,Cc1ccc(C)c(C(O)c2ncc(-c3cccc4ccccc34)[nH]2)c1 (stereo unspecified),-0.1%
13,NC(=O)C1CCCN(CC(=O)N2CCN(c3ccccc3)CC2)C1 (stereo unspecified),1.67%
14,CN(C)S(=O)(=O)N1CCN(c2ccc([N+](=O)[O-])cc2)CC1,-0.57%
15,COc1ccc(NC(=O)COC(=O)c2ccncc2)c(OC)c1,7.14%
16,CC1(Oc2ccc(Cl)cc2)CCN(Cc2csc3ccccc23)C1 (stereo unspecified),1.6%
17,COc1ccc(NC(=O)C2C3C=CC(C3)C2C(=O)NCc2ccccn2)c(OC)c1 (stereo unspecified),1.26%
18,Cc1cc(=O)oc(C)c1C(=O)NC1CC(C)(C)NC(C)(C)C1,4.08%
19,Cc1ccc(CN2CC(N3CCC(Cc4ccccc4)CC3)CS2(=O)=O)cc1 (stereo unspecified),-0.65%
20,Cc1cn([C@H]2C[C@H](O)[C@@H](/C=C/C(=O)NCCCc3ccccc3)O2)c(=O)[nH]c1=O,1%
21,COc1cc(/C(=C/c2ccccc2)c2ccccc2)c2c(c1)oc1ccccc12,10.2%
22,O=C(Cn1nnc(-c2ccccc2)n1)N/N=C/c1ccc(-c2ccc(Cl)cc2)o1,59.9% (active)
23,COc1cc(OC)cc(C(=O)NNC(=O)Cc2cccs2)c1,7.66%

row,SMILES,inhibition (reported as % activation of signal)
1,CC(=O)N/C(=N/c1nc(C)cc(C)n1)Nc1ccc(F)cc1F,0.05%
2,COc1cccc(-n2c(N)cc(=O)nc2SCC(=O)Nc2cc(C)on2)c1,0.03%
3,CCOc1ccccc1/C=c1\sc2nc(-c3ccco3)nn2c1=O,93.3% (active)
4,CCC(=O)Nc1ccc(-c2ccc(N3CCCCC3)nn2)cc1,-8.26%
5,CSc1ncccc1C(=O)Nc1ccc(C)cn1,-0.42%
6,Cc1ccc(C)n1-c1ccncc1,-0.41%
7,Oc1c(C(c2ccco2)N2CCC3(CC2)OCCO3)sc2ncnn12 (stereo unspecified),84.4% (active)
8,Oc1ccc2ccc3cccc[n+]3c2c1,59% (active)
9,C[C@H]1CN([C@@H](C)CO)C(=O)CCCn2cc(nn2)CO[C@@H]1CN(C)S(=O)(=O)c1ccccc1C#N,8.79%
10,CCOC(=O)c1sc(N(Cc2ccccc2)C(=O)CN2C(=O)CN(C)C2=O)nc1C,-3.6%
11,O=C(Cc1ccc([N+](=O)[O-])cc1)NCCS(=O)(=O)N1CCN(c2ccccc2)CC1,-1.35%
12,CC(=O)Nc1ccc(NC(=O)C2CCCN2S(=O)(=O)c2cccc(C(F)(F)F)c2)cc1 (stereo unspecified),-0.75%
13,O=C(Nc1ccc(C(=O)NCc2ccccc2Cl)cc1)C1=CSCCO1,-10.3%
14,CC1(C(=O)NS(=O)(=O)c2ccccc2)CCN1C(=O)C/C=C/c1ccccc1 (stereo unspecified),84.5% (active)
15,Cc1cccc(CC(=O)N2CCN=C2SCc2ccc([N+](=O)[O-])cc2)c1,-5.45%
16,CN(C(=O)COC(=O)Cc1ccccc1[N+](=O)[O-])C1CCS(=O)(=O)C1 (stereo unspecified),2.42%
17,O=C(CCC1CCCN(C(=O)c2ccc(F)c(F)c2)C1)N1CCN(c2ccccn2)CC1 (stereo unspecified),3.2%
18,O=C(NCc1ccncc1)c1ccc(NS(=O)(=O)c2cccc([N+](=O)[O-])c2)cc1,-0.75%
19,O=C(Nc1ccc2ccccc2c1)Nc1ccc2snnc2c1,-8.95%
20,COC(=O)C(NC(C)=O)(Nc1nc2c(s1)CCCC2)C(F)(F)F (stereo unspecified),0.31%
21,Cc1ccc(-c2nnc(-c3ccc(NC(=O)c4cccs4)cc3)o2)cc1,62.6% (active)
22,CC(=O)c1ccc(NC(=O)CCNS(=O)(=O)c2cc(Br)cnc2N)cc1,2.08%
